From PubChem BioAssay (NCATS) come the findings set out here.

SMILES strings stand for the structures. Several values for one entry are separate records, joined by “and”; a condition that tells them apart may be missing. Equal values may be shown once. Activity calls are given as the source filed them. Calls follow the shape of the dose curve; as a rule, active = well fitted activation curve with a large enough effect; inconclusive = small, poorly fitted or top-dose-only effect, or effect the other way; inactive = flat fitted curve, though single readings scatter.

A short description of one assay: Cellular Toxicity (caspase-3) Renal Proximal Tubule (AID 667).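 Also: cells exposed to compound for 16 hours at 37 °C before detection.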 The conditions noted are these: renal proximal tubule cells, at 91.7 µM (top of the series). The text has this: NIH Chemical Genomics Center [NCGC]
NIH Molecular Libraries Screening Centers Network [MLSCN]
National Institutes of Environmental Health Sciences [NIEHS]
National Toxicology Program [NTP]
We have developed a 1536-well cell-based assay for quantitative high throughput screening (qHTS) against a number of cell lines to determine in vitro caspase 3/7 activity of small molecules. This particular assay uses the primary kidney proximal tubule cells freshly isolated from rat.
NCGC Assay Protocol Summary:
The Caspase-Glo 3/7 assay (Promega) is a homogeneous method to measure caspase-3 and caspase-7 activities in cultured cells. The quantitation of caspase 3/7 activity is based on the cleavage of a peptide-aminoluciferin substrate. After caspase cleaves the substrate the free aminoluciferin is liberated and serves as the substrate of luciferase, which generates the light. The luminescent signal is proportional to the amount of caspase 3/7 activity present.
Using the Caspase-Glo 3/7 assay, the amount of caspase 3/7 activity was measured in the rat kidney proximal tubule cells with complete culture medium following compound treatment for 16 hours. The assay was performed in opaque white 1536-well plates. In the screen, staurosporine and doxorubicin were used as positive controls. Library compounds were measured for their ability to cause the activation of caspase 3/7 in the cell line, as reflected by an increase in luminescence signal, in a concentration-dependent manner. Data were normalized to the controls for basal activity (DMSO only) and 100% stimulation (10 uM staurosporine). AC50 values were determined from concentration-response data modeled with the standard Hill equation.
qHTS protocol for caspase 3/7 assay in rat kidney proximal tubule cells
[Step] [Parameter] [Value] [Description]
1. Reagent; 5 uL; 1000 rat kidney proximal tubule cells/well
2. Time; 5 hr; 37 °C incubation
4. Controls; 23 nL; doxorubicin 7 pM to 100 uM & staurosporine 1.4 pM to 20 uM
5. Time; 16 hr; 37 °C incubation
6. Reagent; 5 uL; Caspase-Glo 3/7 reagent
7. Time; 1 hr; Room Temperature
8. Detection; Luminescence; Viewlux plate reader
Keywords: caspase 3/7, apoptosis, rat kidney proximal tubule cells, luminescence, NTPHTS, NTPHTS_NCGC, NIEHS, EPA, DSSTox, MLSMR, MLSCN, NIH Roadmap, qHTS, NCGC
`Cc1ccccc1N`: the caspase-3 activation was -5.94% (inactive).

Staying with this assay, now noted: renal proximal tubule cells, at 91.7 µM (top of the series), primary cells freshly taken from rat, solvent-only wells 0%, staurosporine 100%.
As to `Cc1ccccc1N`, the caspase-3 activation is 22.1% (inactive).

The assay is the same for the next values; noted with them: renal proximal tubule cells; at 91.7 µM (top of the series), primary cells freshly taken from rat, solvent-only wells 0%, staurosporine 100% unless noted.
In the case of `C=C(Cl)Cl`, the caspase-3 activation was 1.42% (inactive).

In the case of `Nc1ccc(Br)cc1`, the caspase-3 activation is -0.502% (inactive).

Consider `CC(C)(C)OOC(C)(C)C`, for which the caspase-3 activation was 11.1% (inactive).

Turning to `OCC(Br)CBr` (stereo not given), the caspase-3 activation is 0.653% (inactive).

For `O=C1C(Cl)=C(Cl)C(=O)C(Cl)=C1Cl`, the caspase-3 activation was -16.1% (inactive).

For the compound `Nc1ccccc1Cl`, the caspase-3 activation is 2.73% (inactive).

As to `C/C=C/c1ccc2c(c1)OCO2`, the caspase-3 activation was -4.01% [at 91.7 µM] (inactive).

With `NC(=S)Nc1ccccc1`, the caspase-3 activation is 12.5% [at 91.7 µM] (inactive) and -6.92% [at 91.7 µM] (inactive).

`C=CC(=O)OCC`: the caspase-3 activation was -0.996% (inactive).

Regarding `CCCCCCCC(=O)Cl`, the caspase-3 activation is 8.29% (inactive).

As to `CCOP(=S)(OCC)Oc1ccc([N+](=O)[O-])cc1`, the caspase-3 activation is 14.9% (inactive) and 4.17% (inactive).

`Cc1ccc([N+](=O)[O-])cc1C`: the caspase-3 activation was -2.52% (inactive).

Take `Clc1cccc(C(Cl)(Cl)Cl)n1`: the caspase-3 activation is 4.49% (inactive).

On to `Clc1nc(Cl)nc(Nc2ccccc2Cl)n1`, for which the caspase-3 activation is -3.95% (inactive).

For the compound `CCCC(=O)Cl`, the caspase-3 activation was 6.16% (inactive).

Consider `CCCSC(=O)Cl`, for which the caspase-3 activation was 5.81% (inactive).

Consider `CC(C)(c1ccccc1)c1ccc(O)cc1`, for which the caspase-3 activation was 4.59% (inactive).

In the case of `S=C=Nc1cccc2ccccc12`, the caspase-3 activation was -4.28% (inactive).

`CCCOC(=O)c1ccccc1C(=O)OCCC`: the caspase-3 activation was 0.709% (inactive).

`CCSC(=O)Cl`: the caspase-3 activation was 8.48% (inactive).

For `Clc1nc(Cl)nc(Cl)n1`, the caspase-3 activation is 1.34% (inactive).

As for `CCCCCCCCCc1ccc(O)cc1`, the caspase-3 activation is 172% (active).

For the compound `O=[N+]([O-])c1ccc(Cl)c(Cl)c1`, the caspase-3 activation is 4.74% [at 91.7 µM] (inactive).

With `CNC(=O)O/N=C/C(C)(C)SC`, the caspase-3 activation is -0.514% [at 91.7 µM] (inactive).

Regarding `Cc1ccc2ccccc2c1`, the caspase-3 activation is 18.4% (inactive).

With `Nc1c(Cl)c(Cl)nc(C(=O)O)c1Cl`, the caspase-3 activation was -0.472% (inactive).

`COC1=CC(=O)O[C@@H](/C=C/c2ccc3c(c2)OCO3)C1`: the caspase-3 activation is -22.8% (inactive).

For `O=[N+]([O-])c1cccc2ccccc12`, the caspase-3 activation is -1.57% (inactive).

With `c1nc[nH]n1`, the caspase-3 activation was 6.18% (inactive).

As to `c1ccc(N=Nc2ccccc2)cc1`, the caspase-3 activation was 1.95% (inactive).

Turning to `O=NN(c1ccccc1)c1ccccc1`, the caspase-3 activation is 1.42% (inactive).

On to `C=CCc1ccc2c(c1)OCO2`, for which the caspase-3 activation was -2.37% [at 91.7 µM] (inactive).

On to `C=CC(N)=O`, for which the caspase-3 activation was 6.41% (inactive) and -1% (inactive).

Consider `O=NN(CCO)CCO`, for which the caspase-3 activation was 4.45% (inactive).

With `ClC1=C(Cl)C2(Cl)C3C4CC(C5OC45)C3C1(Cl)C2(Cl)Cl` (stereo not given), the caspase-3 activation is -4.43% [at 91.7 µM] (inactive).

In the case of `Brc1ccccc1`, the caspase-3 activation is -10.7% (inactive).

Turning to `O=C=NC1CCCCC1`, the caspase-3 activation is 5.04% (inactive) and -5.65% (inactive).

`COc1ccc(N)cc1`: the caspase-3 activation was 4.4% (inactive) and -11% (inactive).
